# From PubChem
# CYP2C9 activ: human CYP2C9 activators, primary screen, biochemical, luminescence. Cytochrome P450 2C9 (Homo sapiens), P11712. recombinant CYP2C9, luciferin-H conversion; active compounds read high; factor 1 = untreated enzyme, 0 = blocked. activation factor at 5 µM. 96,000 tested, 1.4% active;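 active = activation factor of 2 or more for CYP2C9 at a 5 µM dose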
# CYP2C19 activ: human CYP2C19 activators, primary screen, biochemical, luminescence; Cytochrome P450 2C19 (Homo sapiens), P33261; recombinant CYP2C19, luciferin-H EGE luminescence; active compounds read high; 0 = fully inhibited enzyme, 1 = untreated enzyme; activation factor at 5 µM; 96,000 tested, under 10 active; AID 1025, 2008;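 active = activation factor of at least 2 at 5 µM in the primary screen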
# Target sequence (P33261 whole entry, looked up): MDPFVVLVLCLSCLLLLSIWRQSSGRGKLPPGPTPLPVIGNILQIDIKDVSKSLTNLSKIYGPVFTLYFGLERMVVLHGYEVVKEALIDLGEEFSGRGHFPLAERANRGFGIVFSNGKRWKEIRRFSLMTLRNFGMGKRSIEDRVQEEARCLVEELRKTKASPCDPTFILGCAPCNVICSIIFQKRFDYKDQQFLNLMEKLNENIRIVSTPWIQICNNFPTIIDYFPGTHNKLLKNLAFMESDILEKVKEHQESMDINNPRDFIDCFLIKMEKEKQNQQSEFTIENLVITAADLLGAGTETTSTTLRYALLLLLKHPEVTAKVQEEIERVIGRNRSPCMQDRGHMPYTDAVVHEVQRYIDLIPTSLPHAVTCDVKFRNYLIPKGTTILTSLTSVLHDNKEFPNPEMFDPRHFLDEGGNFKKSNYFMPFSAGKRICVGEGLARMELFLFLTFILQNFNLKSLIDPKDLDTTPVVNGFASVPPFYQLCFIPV
# CYP2C9 inhib: blockers of cytochrome P450 2C9 activity – biochemical, luminescence, ADME assay, primary screen. CYP2C9 Supersomes, luciferin-H conversion. inhibition, % at 5 µM. 96,000 tested, 20% active. AID 777, 2007;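 active = blocking of liver enzyme CYP2C9 beyond about 50% at 5 µM, limit read from the data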
# PostGolgi yeast: phenotypic screen on post-Golgi transport, primary screen; post-Golgi transport phenotypic cell assay; inhibition, % at 10 µM; 98,000 tested, 0.9% active; AID 739, 2007;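 note: yeast cells grown in 1536-well plates; yeast grown about 18 h at 30C before absorbance read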
# PostGolgi ctrl: growth inhibition of yeast control strain, primary screen, counter-screen for post-Golgi transport modulator project. efflux-deficient yeast background strain, growth absorbance A615, 16 h. inhibition, % at 10 µM. 98,000 tested, 5% active
# CYP2C19 inh: blockers of cytochrome P450 2C19 activity – biochemical, luminescence, ADME assay, primary screen; 96,000 tested, 21% active; P33261; AID 778, 2007; inhibition, % at 5 µM; CYP2C19 Supersomes, luciferin-H EGE luminescence, 30 min;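 active = CYP2C19 inhibition above a set limit at 5 µM in the primary screen, cut at about 50% in these data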
# Numbers stand for hits; 0 = inactive; - = not tested or not shown. Not all results are given here. Cut-off read from the data, not from the text of the source, unless noted: active = inhibition above about 30%; inactive = the rest.
SMILES,CYP2C9 activ,CYP2C19 activ,CYP2C9 inhib,PostGolgi yeast,PostGolgi ctrl,CYP2C19 inh
COc1ccccc1-n1cnnc1SCC(=O)Nc1nc(C)c(Cl)cc1Cl,0,0,0,0,0,74.6
CC(C)(C)c1cc(NC(=O)c2cc(F)c(F)c(F)c2F)no1,0,0,0,0,0,0
Cc1ccc(S(=O)(=O)N/N=C2/CC(c3ccccc3)Oc3ccccc32)cc1[N+](=O)[O-] (configuration not stated),0,0,99.0,0,36.1,67.3
Cc1ccc(OCC(=O)Nc2ccc(-c3nc4ncccc4o3)cc2)c(C)c1,0,0,0,0,0,63
CCOC(=O)c1cc(-c2ccccc2)sc1NC(=O)CSc1nnnn1C,0,0,0,0,0,0
Cc1ccc(OC(C)C(=O)Nc2ccc(S(=O)(=O)Nc3cc(C)on3)cc2)cc1 (configuration not stated),0,0,0,0,33,0
CCSc1nnc(CNc2ccc(F)cc2)n1CC1CCCO1 (configuration not stated),0,0,0,0,0,0
O=C(NCCNc1ccc([N+](=O)[O-])cc1)c1ccccc1Br,0,0,0,0,0,0
O=C(c1cnn2c1NC(c1ccco1)CC2C(F)(F)F)N1CCN(c2cccc(Cl)c2)CC1 (configuration not stated),0,0,75.4,0,65.3,80.7
Nc1c(Cl)cc2c(c1Oc1ccccc1)C(=O)c1ccccc1C2=O,0,0,0,0,0,0
CC1=C(C(=O)NCCN2CCOCC2)C2(CCC(C)CC2)OC1=O (configuration not stated),0,0,0,0,0,0
O=C(CCn1nnc2ccccc21)Nc1nnc(COc2ccccc2F)s1,0,0,0,0,0,0
O=C(NC(NC(=S)Nc1ccc(Cl)cc1Cl)C(Cl)(Cl)Cl)c1cccc([N+](=O)[O-])c1 (configuration not stated),0,0,88.5,0,0,0
O=C(NC1CCCCCCC1)c1cnccn1,0,0,0,0,0,63
CN(C)CCNc1oc(COc2ccc(Cl)cc2)nc1C#N,0,0,0,0,0,0
COCCN(C(=O)CCCC(=O)Nc1ccccn1)C(C(=O)NC1CCCCC1)c1ccc(C)cc1 (configuration not stated),0,0,56,0,0,64
CCOC(=O)c1cccc(C(=O)OCC)n1,0,0,0,0,0,0
CCC(=O)c1cc(F)c(N2CCN(C(=O)Cc3ccccc3)CC2)cc1C,0,0,84,0,0,85
COC(=O)c1ccccc1NC(=O)C1CCN(S(C)(=O)=O)CC1,0,0,0,0,0,0
COc1cc2c(cc1OC)-c1cc(OCCN3CCOCC3)nc(=O)n1CC2,0,0,0,0,0,0
CC1(C)CC(C)(O)P(=O)(c2ccccc2)O1 (configuration not stated),0,0,0,0,0,0
CCOc1ccc(OCc2ccc(C(=O)Nc3cccnc3)o2)cc1,0,0,0,0,0,0
CC(=O)CC(c1ccc([N+](=O)[O-])cc1)c1c(O)c2ccccc2oc1=O (configuration not stated),0,0,76,0,0,0
CCc1nnc(SCC(=O)N2CCCc3ccccc32)nc1CC,0,0,55.9,0,0,78.4
O=C1C2CCCN2C(c2ccc(Cl)cc2)N1c1nccs1 (configuration not stated),-,-,-,0,0,-
Cc1cccc(NC(=O)C2CC(=O)n3cnnc3S2)c1 (configuration not stated),0,0,0,0,0,0
COc1ccc(N2CCN(CC(=O)N3CCC(C)CC3)CC2)cc1,0,0,0,0,0,0
